Assay results reported in PubChem BioAssay AID1578 (Sanford-Burnham Center for Chemical Genomics, 2009).
Among all 290,000 compounds or so, about 3,000 (1%) were called active. What follows is part of a selection rich in actives, with near analogues and random picks from the rest. A number with no mark means an inactive call. Cut-off read from the data, not from the text of the source: active = inhibition mostly above about 36% (no sharp cut-off); inactive = mostly below about 34%.

Experiment: NOD1 signaling inhibitors, primary screen, cell-based, luminescence, uHTS (AID 1578);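 note: HEK-293T reporter cells stimulated with the NOD1 agonist gamma-tri-DAP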
Conditions: NOD1-driven NF-kB luciferase reporter cells, at 4 µM, hits give high values

SMILES	inhibition
O=C(COC(=O)Cc1cccs1)Nc1ccc(F)c(F)c1F	-10.6%
COC(=O)[C@H](Cc1ccccc1)NC(=O)NCCc1ccc(OC)cc1	-0.3%
O=C(/C=C/c1cccnc1)/C=C/c1cccnc1	49.7% (active)
COc1cc(/C=C(\NC(C)=O)C(=O)NC(C)(C)CC(C)(C)C)ccc1OC(C)=O	-17.3%
CC(C)C1OC2(C)OC(=N)C1(C#N)C(C#N)(C#N)C2c1ccccc1 (stereo not drawn)	78.7% (active)
C=CCOc1c(CNc2ccc(C(=O)O)cc2)cccc1OC	-2.4%
COc1cc(/C=c2\sc3nc(-c4ccncc4)nn3c2=O)ccc1OC(C)=O	-18.6%
CC(C)N(Cc1ccccc1)C(=S)Nc1ccccc1F	-3.5%
CCOc1ccc(N(CC(=O)N2CCCCC2)S(=O)(=O)c2ccc(Cl)cc2)cc1	5.7%
O=C(CCc1ccccc1O)N/N=C/c1ccc(Sc2cccc3cccnc23)o1	89.3% (active)
CCOC(=O)CNC(c1ccccc1)c1cc(Br)ccc1NC(=O)CCN1CCOCC1 (stereo not drawn)	69.7% (active)
CCOC(=O)c1c(C)oc2c1c(C=NC1CCS(=O)(=O)C1)c(O)c1ccccc12 (stereo not drawn)	75.8% (active)
CCOc1ccc2c(c1)OC(c1ccc(OC)cc1)(C(F)(F)F)NC2=O (stereo not drawn)	-30.6%
Cc1nc2cc(NC(=O)c3ccc(Br)s3)ccc2s1	-42.5%
S=c1[nH]nc(C23CC4CC(CC(C4)C2)C3)n1Cc1ccco1	1.2%
CC(=O)c1ccc(N2CCN(C(=O)CN(C)S(=O)(=O)c3cnc[nH]3)CC2)cc1	-22.7%
O=C1NC(=S)S/C1=C\c1ccc2ccccc2c1	5.2%
O=C(CCCCl)Nc1c2c(nn1-c1ccccc1)CSC2	-34.6%
O=C(NC(=S)NCc1ccccc1)C1CCCCC1	11.8%
CCOc1cccc(CNc2ccc(O)cc2)c1OCc1ccccc1Cl	39.2% (active)
N#C/C(=C\c1ccncc1)c1nc2c(s1)CCCC2	-9.5%

SMILES	inhibition
COc1ccc(CNC(=O)CSc2nc3ccc(C)cc3[nH]2)cc1OC	0.6%
c1ccc2c(c1)CCN(c1ncnc3c1[nH]c1ccccc13)C2	81.6%
O=c1c2cc(NC(=S)N3CCCCC3)ccc2nc2n1CCCCC2	-32.7%
Nc1ncnc(NC2CCS(=O)(=O)C2)c1[N+](=O)[O-] (stereo not drawn)	11.8%
Cc1cc(=O)oc2cc(OCC(=O)NC(Cc3c[nH]c4ccc(O)cc34)C(=O)O)c(Cl)cc12 (stereo not drawn)	-16.2%
CCc1ccc(C(=O)COC(=O)C(CCSC)NC(=O)c2ccccc2)cc1 (stereo not drawn)	16.6%
CCN1C(=NCC(C)C)N[C@@H](c2cccc(C(F)(F)F)c2)C(C(=O)OC)=C1C	-18.8%
CN(C)S(=O)(=O)c1cccc(NC(=O)c2ccncc2)c1	-4.4%
Cc1ccccc1NC(=O)CC1SCCNC1=O (stereo not drawn)	11.3%
COC(=O)c1ccc2nc(NC(=O)C(C)(C)C)sc2c1	35.8%
CCC1Oc2ccc(C)cc2N(CC(=O)N(Cc2cccnc2)Cc2cccc(F)c2)C1=O (stereo not drawn)	34.6% (active)
O=C(/C=C/Nc1ccccc1Br)c1ccccn1	84.5% (active)
COCCN1CCN(C(=O)C2CCC(=O)N(Cc3ccccc3F)C2)CC1 (stereo not drawn)	-13.9%
CCCCn1c(SCC(=O)Nc2nnc(C)s2)nnc1-c1ccoc1C	8.6%
CSc1ccc(NC(=O)Nc2cccn(Cc3ccccc3F)c2=O)cc1	89.6% (active)
Cc1[nH]nc2c1C(c1ccc3c(c1)OCO3)C(C#N)=C(N)O2 (stereo not drawn)	-33.1%
C[C@@H]1C=C(C(=O)NCc2ccccc2)O[C@H](OCc2ccc(CO)cc2)C1	-6.2%
CC(c1ccco1)N(C(=O)C12CC3CC(CC(C3)C1)C2)c1ccccn1 (stereo not drawn)	17.1%
Cc1cc(=O)[nH]c(SCC(=O)Nc2ccc(F)c([N+](=O)[O-])c2)n1	-19.5%
O=C(NCc1ccccc1)c1cnsn1	-16.6%
COc1ccc(/C=C2\N=C(SC)N(c3ccccc3OC)C2=O)cc1	53.5% (active)

SMILES	inhibition
O=C(NCC(=O)N1CC(O)CC1C(=O)N1CC(O)CC1C(=O)OCc1ccccc1)OCc1ccccc1 (stereo not drawn)	-13.7%
O=C(O)c1cccc(CN2C(=O)S/C(=C/c3ccccc3[N+](=O)[O-])C2=O)c1	3.9%
O=C(/C(=C/O)N=Nc1ccccc1)c1cccs1	-9.4%
COc1cccc(OCc2cc(C(=O)NCc3ccc4c(c3)OCO4)no2)c1	-60.1%
CN1CCN(C(=O)CCC(=O)O)CC1	-14.8%
O=C(NC(=S)N1CCN(Cc2ccc3c(c2)OCO3)CC1)c1ccc(Cl)cc1	-3.6%
CCN1C(=O)c2ccccc2Sc2ccc(C(=O)NC(C)C)cc21	0.6%
COc1cc(NC(=S)NCc2cccnc2)c(OC)cc1Cl	-26.2%
CN1C(=O)S/C(=C/c2cccnc2)C1=O	-3.3%
Cc1cc(C)cc(NC(=O)c2ccc(CN3CCc4ccccc4C3)cc2)c1	39.1%
Cc1cc(Cl)c(S(=O)(=O)Nc2cc(S(=O)(=O)N3CCOCC3)ccc2F)cc1OCC(N)=O	-11.8%
Cc1cc(C(F)F)n2nc(C(=O)Nc3cccc(C(F)(F)F)c3)nc2n1	-25.8%
O=C(NCc1ccco1)C(c1ccccc1F)N(CC1CCCO1)C(=O)Cn1nnc2ccccc21 (stereo not drawn)	-7%
CC(=O)OC[C@H]1O[C@@H](O/N=C(\C)CCN2CCCCc3nc(C)c(C)cc32)[C@H](OC(C)=O)[C@@H](OC(C)=O)[C@@H]1OC(C)=O	-2.5%
CC(=O)Nc1ccc(NC(=O)CSc2nc(N)c(NC(=O)c3ccco3)c(=O)[nH]2)cc1	-35.9%
NC1=NC(=O)/C(=C/c2ccc(Br)cc2)S1	25%
CNc1ccc(/C=C2\COc3ccccc3C2=O)cc1[N+](=O)[O-]	-7.1%
COCCNC(=O)[C@@]1(C)C=C[C@@H](Cc2ccccc2)N1C(=O)c1ccccc1	-45.4%
NC(=O)CCc1nc2cc(C(F)(F)F)ccc2n(Cc2ccccc2)c1=O	-13%
Cc1cccc(C(=O)Nc2sc3c(c2C(=O)O)CCC3)c1	-0.7%
CC(C)CCNC(=S)Nc1ccc(Br)cc1	-18.8%
